Results reported in PubChem BioAssay AID1508624 (National Center for Advancing Translational Sciences (NCATS), 2021).
In all, about 48,000 compounds went through this assay and about 120 (0.25%) were called active. Not shown: some 4% with an inconclusive outcome. The call rests on the fitted dose curve; in most records, active means well fitted activation curve with a large enough effect; inconclusive means small, poorly fitted or top-dose-only effect, or another doubt; inactive means no such curve, though single readings can be large or run the other way. Shown is part of a subset that was picked to be rich in actives.

Test: Primary qHTS for Identification of Small Molecule Activators of Huntingtin-Antisense Promoter Activity; further: nearly all actives have a fitted effect of over 55% in size
Settings: HEK293 HTT-AS promoter firefly luciferase reporter, 24 h; series mostly up to 57.5 µM; activity change, positive = activation: at the top concentration
Text: Assay Provider: Russell L. Margolis M.D.
Department Neurology, Johns Hopkins University School of Medicine, Baltimore, MD
Huntington's Disease (HD) is a neurodegenerative disorder caused by a CAG repeat expansion in exon 1 of huntingtin (HTT). While there are currently no disease-modifying treatments for HD, recent efforts have focused on development of nucleotide-based therapeutics to lower HTT expression. As an alternative to siRNA or oligonucleotide methods, we hypothesized that suppression of HTT expression might be accomplished by small molecules that either (1) directly decrease HTT expression by suppressing HTT promoter activity or (2) indirectly decrease HTT expression by increasing the promoter activity of HTT-AS, the gene antisense to HTT that appears to inhibit expression of HTT.
We developed and employed a high throughput screen for modifiers of HTT and HTT-AS promoter activity using luminescent reporter HEK293 cells; of the 52,041 compounds tested, we identified 898 replicable hits. We used a rigorous stepwise approach to assess compound toxicity and the capacity of the compounds to specifically lower huntingtin protein in 5 different cell lines, including HEK293 cells, HD lymphoblastoid cells, mouse primary neurons, HD iPSCs differentiated into cortical-like neurons, and HD hESCs. We found no compounds which were able to lower huntingtin without lowering cell viability in all assays, though the potential efficacy of a few compounds at non-toxic doses could not be excluded.
SEQUENCE No. (1, 2, 3, etc.); […] (e.g., Cells, Incubation, Reagent, etc.); VALUE and DESCRIPTION.
1; Reagent; 4 uL; 2,500 Hek293 luciferase reporter cells per wells
3; Compound; 23 nL; Control inhibitor / compound library
5; Reagent; 2.5 uL; Firefly Luc reagent; Dual-Glo Luciferase Reporter Assay System (Promega)
6; Time; 10 min; room temperature incubation
7; Detection; Luminescence; FLuc
NOTES (numbers refer to sequence above)
1; High-throughput screening, measuring luminescence from a Hek293 luciferase reporter, was performed in 1,536 well white-walled tissue-culture treated plates. 2,500 cells were plated in 4 µL of Opti-MEM per well using a Multidrop Combi Reagent Dispenser (ThermoFisher).
2; Assay plates were cultured for 24 hours.
3; Control inhibitor (PTC124; final concentration of 50 uM) and compound library (at final concentrations of 460 nM - 57.5 uM) were added to the assay plate using the Kalypsis Pintool Robotic System equipped with 1536 pinheads.
4; Cells were then incubated for 24 hours at 37 degrees C prior to luminescence measurements.
5; In all cases, luminescence was measured using the Dual-Glo Luciferase Reporter Assay System (Promega) following the manufacturer's instructions.
6; Room temperature incubation.
7; Luminescence signal was obtained using the PerkinElmer ViewLux plate reader. Results were normalized to vehicle control (0% activity) and zero RLU (-100% activity).
Potency means the concentration at half of the fitted maximal effect.

Activity change, positive = activation, inactive:
CCCN1CN=C(NS(=O)(=O)c2ccc(NC(C)=O)cc2)NC1 -0.211%, COCCCNC(=O)c1ccc(NC(=O)c2nsc3ccccc23)cc1 -39%, COc1ccc(Cn2c(=O)c3oc4ccccc4c3n(CC(=O)Nc3ccc(F)cc3F)c2=O)cc1 2.09%, Cc1cc(C)cc(OCC(=O)Nc2c(C(=O)c3ccccc3)oc3ccccc23)c1 -4.18%, Cc1cc2c(cc1S(=O)(=O)CCC(=O)Nc1ccc(OC(F)(F)F)cc1)OCC(=O)N2 -17.4%, CCCC(=O)Nc1cc(C(=O)NCc2ccc(OC)cc2)ccc1S(=O)(=O)c1ccc(Cl)cc1 1.22%, CCOC(=O)c1cccc(NS(=O)(=O)c2cn(C)c(C)n2)c1 -13.7%, Cc1cc(C)c(NC(=O)Cn2c(SCC(=O)NCc3ccccc3)nc3ccccc32)c(C)c1 -19.4%, COc1cccc(C(c2c(O)cc(C)n(Cc3ccco3)c2=O)N2CCN(c3ccccc3)CC2)c1 (configuration not stated) -0.441%, Cn1c(=O)cc(OCC(=O)N2CCN(c3ccccc3)CC2)c2ccccc21 -3.9%, O=C(NC1CC(=O)N(c2ccc(F)cc2)C1)c1cccs1 (configuration not stated) -7.05%, Cc1ccc(CNC(=O)Cn2c(=O)ccc3cc(S(=O)(=O)N4CCCC4)ccc32)cc1 -19.3%, COc1ccc2[nH]c3c(c2c1)CCN(C(=O)CCC1CCCC1)C3c1ccc(F)cc1 (configuration not stated) -32.3%, CC(=O)c1ccc(NC(=O)c2nc3nc(C)cc(C(F)F)n3n2)cc1 -1.75%, CO[C@@H]1[C@@H](O)[C@H](O)[C@@H](n2c3c(Cl)cccc3c3c4c(c5c6cccc(Cl)c6[nH]c5c32)C(=O)NC4=O)O[C@@H]1CO -36%, Cc1cccc(C(=O)N2CCc3cc(CNC(=O)Cc4ccc(F)cc4)ccc32)c1 -43.4%, COc1ccc(CNC(=O)Cn2nnc(-c3ccccc3F)n2)cc1 -9.07%, CCOc1ccc(NC(=O)c2c(NCc3cccc(OC)c3OC)sc3c2CCC3)cc1 -5.92%, CCCNC(=O)C1CCN(c2nc3ccc(C)cc3[nH]2)CC1 22.1%, CCCC(=O)Nc1ccc(NC(=O)c2sc3ccccc3c2Cl)cc1 -35.3%, O=C(Nc1nc2ccc(F)cc2s1)c1nc(SCc2ccccc2F)ncc1Cl 0%, Cn1c(=O)c(=O)n(C)c2cc(NC(=O)c3ccccc3Br)ccc21 -0.646%, Cc1c(-c2nsc(NC(=O)c3cccc(Cl)c3)n2)nnn1-c1ccccc1C(F)(F)F -85.6%, CCCN(CCC)S(=O)(=O)c1ccc(C(=O)Nc2sc3c(c2C(=O)OC)CCN(CC)C3)cc1 -29.2%, CCCCOc1ccc(C(=O)Nc2cccc(-c3nc4ccccc4o3)c2C)cc1 -12.4%, CCc1ccc(C2C(C(=O)Nc3ccccc3)=C(C)Nc3c(C(=O)Nc4ccc(C)cc4)cnn32)cc1 (configuration not stated) -28.5%, C=C1CCC2[C@](C)(CO)C(O)CC[C@]2(C)C1CC=C1C(=O)OCC1O (some centres not stated) -4.74% [at 116 µM, percent change from vehicle, -100% = no light], O=C(c1ccc(Br)cc1)N(Cc1cccs1)c1ccc(F)cc1 -26.9%, Cc1ccc(C)c(OCC(=O)Nc2sc3c(c2C#N)CCCC3)c1C -6.79% [at 11.5 µM, percent change from vehicle, -100% = no light], CCOc1cc(C=C2C(=O)N(c3ccccc3)N=C2C)cc(Cl)c1OCC(=O)OC -27.3%, CCOC(=O)c1ccc(NC(=O)CC2C(=O)N(c3ccccc3)C(=O)N2Cc2cccs2)cc1 (configuration not stated) -8.82%, Oc1ccccc1-c1nc2ccc(Cl)cn2c1Nc1ccc2c(c1)OCCO2 -11.4%, COc1ccc(CC(=O)N2CC(=O)Nc3ccc(Br)cc3C2c2ccc(F)cc2)cc1OC (configuration not stated) -15.1%, COc1cc2[nH]c(=O)n(Cc3ccc(C(=O)NCc4ccc(C)cc4)cc3)c(=O)c2cc1OC -17%, O=C(Nc1cc(C(F)(F)F)ccc1Cl)c1cc2nc(-c3ccc4c(c3)OCO4)cc(C(F)(F)F)n2n1 13.7%, Cc1ccc(C(=O)Nc2cc3c(cc2N2CCCC2)n(C)c(=O)c(=O)n3C)cc1 -7.49%, CC1CCCCN1S(=O)(=O)c1ccc(F)c(C(=O)Nc2ccccc2C(F)(F)F)c1 (configuration not stated) 2.75%, CC(=O)c1ccc(NC(=O)c2nc(-c3ccc(C)cc3)n3c2CCCCC3)cc1 -31.3%, O=C(NC1CCCCC1)c1ccc(Cn2c(SCc3ccccc3)nc3cccnc32)cc1 -5.82%, COc1ccc(Cn2c(C(=O)O)c(CNCc3cccc(OC)c3)c3ccc(C)cc32)cc1 -54.6%, Cc1ccc(C)c(Cn2c(C(=O)O)c(CNCc3cccs3)c3ccccc32)c1 -29.9%, Cc1cccc(N2CCN(c3ccc(C(=O)O)cc3NC(=O)c3ccccc3F)CC2C)c1 (configuration not stated) -19.7%, Cc1ccc(CNS(=O)(=O)c2ccc(-c3cc(C(F)(F)F)on3)s2)cc1 -6.66%, Fc1ccc(CN2CCc3nc(Nc4ccccc4)ncc3C2)cc1F -11.7%, COc1ccc(CCNC(=O)c2ccc(CSCc3ccc(C)cc3)o2)cc1OC -31.8%, CCOC(=O)c1oc2ccc(S(=O)(=O)n3nc(-c4ccccc4OC)cc3N)cc2c1C -34%, COc1cc(C(=O)Nc2ccc(OCc3cc(=O)n4ccc(C)cc4n3)cc2)cc(OC)c1OC -0.483%, CCCOc1ccc(-c2cccc(NS(=O)(=O)c3ccccc3)c2)nn1 -27.3%, CCOC(=O)c1c(C)[nH]c(C)c1S(=O)(=O)N1CCCC(C(=O)NCc2ccccc2Cl)C1 (configuration not stated) -16.6%, CCCS(=O)(=O)Nc1cccc(-c2cn3ccsc3n2)c1 0.221%, Cc1ccc(-c2noc(-c3nnn(-c4cccc(C(F)(F)F)c4)c3N)n2)cc1 -1.74%, COc1ccc(CNS(=O)(=O)c2cc3c4c(c2)CCN4C(=O)CC3)cc1 -21.3%, Cc1cccc(NC(=O)CSc2nc3c(oc4ccccc43)c(=O)n2-c2ccc(F)cc2)c1 -21.1%, O=C(NCc1ccc(Cl)cc1)c1ccc2c(c1)nnn2C1CCCC1 -2.28%, O=C(NCc1ccccc1)C(=O)NCC(c1ccco1)S(=O)(=O)c1ccc(Cl)cc1 (configuration not stated) -27.8%, CCCOC(=O)c1c(NC(=O)c2cc3nc(-c4ccc(OC)cc4)cc(C(F)(F)F)n3n2)sc2c1CCCC2 -19.6%, COc1ccc(-n2c(=O)c3sc4ccccc4c3n(CC(=O)Nc3cccc(C)c3)c2=O)cc1 2.07%, Cc1ccc(CN2C(=O)SC(Nc3ccccc3)C2=O)cc1 (configuration not stated) -13.4%, CCn1c(C)c(C)c2cc(C(=O)N3CCN(c4cccc(C)c4C)CC3)ccc21 -13.7%, COc1ccc(C)cc1-n1c(-c2ccc(C)cc2)cc2c1CC(C)(C)CC2=O 2.19%, COc1ccccc1N1CCN(C2C(=O)c3ccccc3N2C(C)=O)CC1 (configuration not stated) -15.5%, COc1ccc2c(c1)c(N1CCCC1=O)c(C(=O)Nc1ccccc1C(F)(F)F)n2C -2.97%, COc1ccc(-c2nc3ccc(C(=O)NCc4ccc(C)cc4)cc3nc2-c2ccc(OC)cc2)cc1 -8.79%, COc1cccc(C(=O)Nc2ccc3oc(-c4ccc5ccccc5c4)nc3c2)c1 17.6%, Cc1ccc(S(=O)(=O)N(Cc2nc(-c3ccc(Cl)cc3)no2)C2CCCCC2)cc1 -26.2%, COC(=O)c1cc(NC(=O)CCS(=O)(=O)c2cc(Br)cc3c2N(C(=O)C2CC2)CC3)cc(C(=O)OC)c1 -9.29%, Cc1cccc(S(=O)(=O)c2cn(Cc3ccccc3)c3cc(N4CCOCC4)c(F)cc3c2=O)c1 -22%, CC(=O)N1CCCc2cc(S(=O)(=O)N3CCC(C(=O)NCc4ccc(F)cc4)CC3)ccc21 -27%, O=C(c1ccc(C(F)(F)F)cc1)N1CCC(c2nc(-c3ccc(S(=O)(=O)N4CCCC4)cc3)no2)CC1 -29.4%, Cc1ccc(C)c(N2C(=O)N(Cc3c(F)cccc3Cl)c3ccccc3S2(=O)=O)c1 -7.55%, COc1cc2ccccc2cc1C(=O)Nc1cccc(-c2nc3ccccc3o2)c1 4.7% [at 11.5 µM, percent change from vehicle, -100% = no light], COc1ccc(CCNC(=O)c2ccc(-n3c(C)cc4c3CCCC4)cc2)cc1OC 9.05%, CCOc1ccc(CNC(=O)c2ccc3c(c2)nnn3C2CCCC2)cc1 4.86%, COc1ccc(-c2nc3sc(CCNC(=O)C(C)(C)C)c(C)n3n2)cc1 -11.6%, COc1ccc(NC(=O)CCCc2nnc3n(CCC(C)C)c(=O)c4sccc4n23)c(OC)c1 -3.2%, O=C(CN1CCSc2ccccc21)N1CCN(c2ccccc2)CC1 -22.4%, COc1cccc(-n2ccn(CC(=O)NCc3ccc(C)cc3)c(=O)c2=O)c1 -4.99%, CCCC(=O)N1CCN(c2nc3c(OC)ccc(C)c3s2)CC1 -10.6%, Cc1ccc(NC(=O)CSc2nc3c([nH]c4ccccc43)c(=O)n2-c2ccccc2)cc1Cl -32.6%, CCOc1ccccc1C(=O)NCc1ccc2c(c1)CCN2C(=O)c1ccc(F)cc1 -1.69%, COC(=O)c1cccc(Cn2nnc3sc4c(c3c2=O)CCC(C(C)(C)C)C4)c1 (configuration not stated) -49.6%, COc1ccc(CNC(=O)Cn2nnc(-c3ccc(S(C)(=O)=O)cc3)n2)cc1 -10.6%, CC(Nc1ccc(-c2nc(-c3ccco3)no2)cc1[N+](=O)[O-])c1ccccc1 (configuration not stated) 18%, COc1ccc(Cn2ccn(CC(=O)Nc3cc(C)ccc3C)c(=O)c2=O)cc1 -13.3%, O=C(CSc1nc2c(c(=O)[nH]1)CN(Cc1ccc3c(c1)OCO3)CC2)Nc1cc(F)ccc1F -5.4%

Potency, active:
Cc1ccc(-c2nnc(SCc3ccccc3C)o2)cc1 14.1 µM, CCOc1ccc(-c2cc3c(=O)n(CC(=O)NCc4ccc(OC)cc4)ccn3n2)cc1 0.447 µM
